Results on 17 compounds are retold here after ChEMBL document CHEMBL1961873, “Compounds: GSK PKIS; Assays: Nanosyn kinase panel” (2012).

Experiment [1] deals with Death-associated protein kinase 1 (Homo sapiens) (UniProt P53355). The conditions noted are these: at 1 µM.
For experiment [2], the target named is T1, Serine/threonine-protein kinase DCLK2 (Homo sapiens) (UniProt Q8N568).
T1 sequence (whole entry): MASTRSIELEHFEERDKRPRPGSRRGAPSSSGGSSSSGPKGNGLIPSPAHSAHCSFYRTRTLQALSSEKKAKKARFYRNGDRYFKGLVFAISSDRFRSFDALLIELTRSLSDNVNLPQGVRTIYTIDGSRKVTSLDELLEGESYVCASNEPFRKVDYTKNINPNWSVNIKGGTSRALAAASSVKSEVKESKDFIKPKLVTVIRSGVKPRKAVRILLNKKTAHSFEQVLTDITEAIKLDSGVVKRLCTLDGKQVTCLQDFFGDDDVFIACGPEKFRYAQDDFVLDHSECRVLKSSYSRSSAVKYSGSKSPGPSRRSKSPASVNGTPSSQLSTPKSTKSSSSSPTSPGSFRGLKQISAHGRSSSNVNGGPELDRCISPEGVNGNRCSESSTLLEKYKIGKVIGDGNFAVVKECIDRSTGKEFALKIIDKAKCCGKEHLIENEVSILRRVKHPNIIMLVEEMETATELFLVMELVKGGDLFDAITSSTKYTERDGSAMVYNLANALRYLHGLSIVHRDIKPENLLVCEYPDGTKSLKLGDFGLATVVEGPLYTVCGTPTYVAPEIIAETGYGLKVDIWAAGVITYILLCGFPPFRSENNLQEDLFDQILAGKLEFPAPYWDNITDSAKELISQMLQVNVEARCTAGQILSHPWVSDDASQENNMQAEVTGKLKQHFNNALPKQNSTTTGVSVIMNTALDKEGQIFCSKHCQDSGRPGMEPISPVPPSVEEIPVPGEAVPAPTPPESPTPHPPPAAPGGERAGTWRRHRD
The note with it: at 0.1 µM.

Experiment [3] has as its target T1, Serine/threonine-protein kinase DCLK2 (Homo sapiens). The note with it: at 1 µM.
The target in experiment [4] is MAP kinase-activated protein kinase 2 (Homo sapiens) (UniProt P49137). The conditions noted are these: at 0.1 µM.
Experiment [5] shares this target. The conditions noted are these: at 1 µM.
Experiment [6] deals with MAP kinase-activated protein kinase 3 (Homo sapiens) (UniProt Q16644). The note with it: at 0.1 µM.
Experiment [7] shares this target. The conditions noted are these: at 1 µM.
For experiment [8], the target named is Serine/threonine-protein kinase MARK1 (Homo sapiens) (UniProt Q9P0L2). The conditions noted are these: at 0.1 µM.
For experiment [9] the target is unchanged. The conditions noted are these: at 1 µM.
The target of experiment [10] is MAP/microtubule affinity-regulating kinase 3 (Homo sapiens) (UniProt P27448). The conditions noted are these: at 0.1 µM.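 Also: mean percent inhibition of MARK3 kinase activity, measured within the GSK PKIS screening panel.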
Sequence of MAP/microtubule affinity-regulating kinase 3 (Homo sapiens) (P27448 whole entry, looked up): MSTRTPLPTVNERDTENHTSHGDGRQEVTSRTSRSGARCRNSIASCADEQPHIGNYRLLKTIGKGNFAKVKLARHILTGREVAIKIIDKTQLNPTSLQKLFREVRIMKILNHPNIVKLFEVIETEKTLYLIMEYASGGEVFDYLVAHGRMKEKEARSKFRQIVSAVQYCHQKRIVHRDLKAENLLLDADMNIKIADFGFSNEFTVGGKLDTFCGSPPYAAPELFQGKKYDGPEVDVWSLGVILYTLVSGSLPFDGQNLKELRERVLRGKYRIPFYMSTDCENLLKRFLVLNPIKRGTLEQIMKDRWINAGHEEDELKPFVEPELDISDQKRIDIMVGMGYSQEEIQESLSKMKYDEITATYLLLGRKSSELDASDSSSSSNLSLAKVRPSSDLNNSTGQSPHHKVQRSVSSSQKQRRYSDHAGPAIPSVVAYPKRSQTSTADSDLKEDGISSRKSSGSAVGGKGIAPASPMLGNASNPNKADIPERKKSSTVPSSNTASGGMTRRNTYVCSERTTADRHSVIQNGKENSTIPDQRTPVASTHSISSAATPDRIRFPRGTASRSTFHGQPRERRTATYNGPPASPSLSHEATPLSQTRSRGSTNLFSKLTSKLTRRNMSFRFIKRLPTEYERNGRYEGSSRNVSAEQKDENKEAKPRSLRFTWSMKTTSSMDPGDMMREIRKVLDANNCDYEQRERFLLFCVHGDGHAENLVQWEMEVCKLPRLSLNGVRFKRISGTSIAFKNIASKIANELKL

Sequence of Serine/threonine-protein kinase MARK1 (Homo sapiens) (Q9P0L2 whole entry, looked up): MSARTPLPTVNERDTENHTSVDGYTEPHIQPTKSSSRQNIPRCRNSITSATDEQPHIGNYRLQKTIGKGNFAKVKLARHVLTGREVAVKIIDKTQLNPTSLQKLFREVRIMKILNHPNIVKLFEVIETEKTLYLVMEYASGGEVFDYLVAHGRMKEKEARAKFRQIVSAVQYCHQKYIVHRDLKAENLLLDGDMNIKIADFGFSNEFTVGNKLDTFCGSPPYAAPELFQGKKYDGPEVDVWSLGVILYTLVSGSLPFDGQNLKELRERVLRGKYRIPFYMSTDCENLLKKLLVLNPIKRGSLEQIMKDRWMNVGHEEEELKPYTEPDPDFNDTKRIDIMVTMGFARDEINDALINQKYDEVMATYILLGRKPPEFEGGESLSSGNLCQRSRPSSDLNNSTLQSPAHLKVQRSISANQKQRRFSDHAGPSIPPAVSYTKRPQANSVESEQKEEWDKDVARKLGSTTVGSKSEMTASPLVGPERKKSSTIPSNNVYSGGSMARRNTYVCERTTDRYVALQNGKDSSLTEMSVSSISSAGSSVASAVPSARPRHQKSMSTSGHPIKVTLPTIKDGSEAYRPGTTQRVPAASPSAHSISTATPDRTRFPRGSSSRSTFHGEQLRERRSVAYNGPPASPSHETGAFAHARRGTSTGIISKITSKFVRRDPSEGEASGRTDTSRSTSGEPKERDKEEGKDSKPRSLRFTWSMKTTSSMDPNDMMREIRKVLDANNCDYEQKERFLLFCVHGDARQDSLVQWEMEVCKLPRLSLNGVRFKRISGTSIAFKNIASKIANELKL
Sequence of Death-associated protein kinase 1 (Homo sapiens) (P53355 whole entry, looked up): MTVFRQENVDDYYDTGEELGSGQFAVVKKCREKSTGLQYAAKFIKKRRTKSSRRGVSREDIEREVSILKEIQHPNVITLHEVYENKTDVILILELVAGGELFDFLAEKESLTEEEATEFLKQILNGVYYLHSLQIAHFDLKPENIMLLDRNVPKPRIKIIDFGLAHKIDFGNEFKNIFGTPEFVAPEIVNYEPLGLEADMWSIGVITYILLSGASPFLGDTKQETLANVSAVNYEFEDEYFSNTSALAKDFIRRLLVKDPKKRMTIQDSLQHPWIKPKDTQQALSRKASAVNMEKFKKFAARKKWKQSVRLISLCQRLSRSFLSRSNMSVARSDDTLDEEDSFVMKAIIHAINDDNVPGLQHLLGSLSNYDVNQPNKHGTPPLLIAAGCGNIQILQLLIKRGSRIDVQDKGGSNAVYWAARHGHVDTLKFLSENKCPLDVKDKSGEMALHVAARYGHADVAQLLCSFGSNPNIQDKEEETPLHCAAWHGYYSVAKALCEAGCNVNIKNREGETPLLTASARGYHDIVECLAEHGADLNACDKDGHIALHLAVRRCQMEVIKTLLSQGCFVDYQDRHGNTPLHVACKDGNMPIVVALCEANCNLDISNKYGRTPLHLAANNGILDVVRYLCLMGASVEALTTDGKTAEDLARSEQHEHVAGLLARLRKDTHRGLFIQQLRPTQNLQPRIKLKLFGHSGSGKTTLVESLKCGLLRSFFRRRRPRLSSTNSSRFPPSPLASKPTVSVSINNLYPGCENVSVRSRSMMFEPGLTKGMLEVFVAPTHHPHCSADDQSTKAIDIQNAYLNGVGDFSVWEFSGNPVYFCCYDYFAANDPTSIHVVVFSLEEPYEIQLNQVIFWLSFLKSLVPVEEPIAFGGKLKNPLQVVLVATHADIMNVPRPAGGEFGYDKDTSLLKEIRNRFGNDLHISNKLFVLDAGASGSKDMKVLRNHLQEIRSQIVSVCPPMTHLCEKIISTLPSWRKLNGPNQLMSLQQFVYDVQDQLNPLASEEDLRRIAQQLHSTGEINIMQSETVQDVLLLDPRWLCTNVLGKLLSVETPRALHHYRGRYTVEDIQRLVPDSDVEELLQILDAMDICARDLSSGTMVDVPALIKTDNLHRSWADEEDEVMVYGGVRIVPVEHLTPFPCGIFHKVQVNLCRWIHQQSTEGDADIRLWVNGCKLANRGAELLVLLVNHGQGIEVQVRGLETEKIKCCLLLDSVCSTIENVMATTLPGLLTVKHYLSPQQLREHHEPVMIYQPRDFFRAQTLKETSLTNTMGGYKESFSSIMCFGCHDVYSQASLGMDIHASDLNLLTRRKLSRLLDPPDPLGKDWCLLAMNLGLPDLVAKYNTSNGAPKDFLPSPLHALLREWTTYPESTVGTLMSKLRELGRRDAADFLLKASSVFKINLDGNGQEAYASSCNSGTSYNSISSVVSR
Sequence of MAP kinase-activated protein kinase 3 (Homo sapiens) (Q16644 whole entry, looked up): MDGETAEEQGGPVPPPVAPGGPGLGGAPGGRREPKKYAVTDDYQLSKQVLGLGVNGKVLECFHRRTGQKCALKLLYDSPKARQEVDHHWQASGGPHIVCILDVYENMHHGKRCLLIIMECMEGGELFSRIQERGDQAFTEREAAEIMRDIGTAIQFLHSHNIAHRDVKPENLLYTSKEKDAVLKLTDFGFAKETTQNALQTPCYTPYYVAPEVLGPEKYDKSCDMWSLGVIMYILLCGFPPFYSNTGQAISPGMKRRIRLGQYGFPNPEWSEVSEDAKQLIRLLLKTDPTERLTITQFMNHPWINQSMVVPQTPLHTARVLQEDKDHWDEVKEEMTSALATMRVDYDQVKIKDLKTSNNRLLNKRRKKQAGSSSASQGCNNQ
Sequence of MAP kinase-activated protein kinase 2 (Homo sapiens) (P49137 whole entry, looked up): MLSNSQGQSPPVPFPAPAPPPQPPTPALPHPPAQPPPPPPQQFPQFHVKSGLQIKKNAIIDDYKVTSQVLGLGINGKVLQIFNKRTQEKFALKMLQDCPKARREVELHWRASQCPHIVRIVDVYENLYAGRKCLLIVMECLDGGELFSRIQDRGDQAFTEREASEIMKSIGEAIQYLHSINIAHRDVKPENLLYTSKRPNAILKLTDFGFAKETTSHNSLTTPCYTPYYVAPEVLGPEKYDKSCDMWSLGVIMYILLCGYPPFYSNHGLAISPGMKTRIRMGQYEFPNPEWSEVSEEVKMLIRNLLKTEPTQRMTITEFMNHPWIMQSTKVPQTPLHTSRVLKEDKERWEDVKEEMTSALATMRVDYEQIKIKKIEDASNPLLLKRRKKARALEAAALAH

Usually inhibition stands for the drop in the measured response relative to a control, in per cent. Take `C#Cc1cccc(Nc2ncnc3ccc(OCCCCNCCS(C)(=O)=O)cc23)c1`: the inhibition in experiment [1] is 2.74%; in experiment [2] it was -0.45%; in [3], -4.44%; in experiment [4], 2.15%; in experiment [5] it was 1.98%; in experiment [6], 4.84%. Besides, the inhibition in experiment [7] amounted to 4.44%; in experiment [8], 5.11%; in [9], 8.02%; in [10], 5.17%.
Turning to `Nc1nccc(-c2c(-c3ccc(F)cc3)ncn2C2CCC(O)CC2)n1` (stereo not given), the inhibition is -0.38% in [1]; -1.66% in [2]; 5.59% in [3]; -1.26% in experiment [4]; -1.57% in experiment [5]; 30% in experiment [6]. The inhibition in [7] was 36.4%; in experiment [8] it was -0.13%; in experiment [9], 0.51%; in experiment [10], -1.63%.
For the compound `COc1cc(C)c(N(C)C(=O)CN(C)C)cc1Nc1nc(Nc2cccc(F)c2C(N)=O)c2cc[nH]c2n1`, the inhibition in experiment [1] was 1.79%; in [2] it was -2.4%; in experiment [3], -3.85%; in experiment [4], -0.22%; in [5], 0.04%; in experiment [6], 1.56%. Further, the inhibition in [7] stood at 0.17%; in experiment [8] it was 0.72%; in experiment [9] it was 1.97%; in experiment [10] it was 3.34%.
`CCC(=O)Nc1ccc(C)c(-c2ccc(C(=O)NCC3CC3)cc2)c1`: the inhibition in experiment [1] is -3.18%; in experiment [2] it was -0.58%; in [3], 0.48%; in experiment [4], 0.77%; in experiment [5] it was 1.21%; in [6], 6.24%. Moreover, the inhibition in experiment [7] is 20.1%; in experiment [8] it was 0.75%; in [9], 1.92%; in [10], -0.99%.
Regarding `Cc1ccc(NC(=O)c2ccoc2)cc1-c1ccc(C(=O)NCC2CC2)cc1`, the inhibition was 4.7% in [1]; -0.46% in experiment [2]; -0.45% in experiment [3]; 0.09% in experiment [4]; -0.32% in [5]; 20% in [6]. Besides, the inhibition in experiment [7] came out at 30.9%; in [8], 0.5%; in experiment [9], 1.39%; in experiment [10], 1.61%.
With `CN(C)CCOc1ccc(-c2cc(-c3ccc4c(c3)CCC4=NO)c(-c3ccncc3)o2)cc1`, the inhibition in experiment [1] is -1.18%; in experiment [2], -2.52%; in experiment [3] it was -1.37%; in experiment [4], -1.35%; in experiment [5], -1.61%; in [6], -1.27%. The inhibition in experiment [7] was -1.84%; in experiment [8], -2.08%; in [9], 1.81%; in [10], -5.74%.
For `NC(=O)c1cc(-c2ccncc2)cc(-c2ccccc2)c1N`, the inhibition was -2.35% in experiment [1]; 1.2% in experiment [2]; 1.19% in [3]; -0.48% in [4]; -0.33% in experiment [5]; 1.32% in experiment [6]. Also, the inhibition is -0.36% in [7], 4.42% in [8], 8.02% in experiment [9] and 5.42% in experiment [10].
For `O=C1Nc2ccc(I)cc2C1=Cc1cc(Br)c(O)c(Br)c1`, the inhibition was -4.68% in experiment [1]; 0.92% in experiment [2]; 1.91% in experiment [3]; 1.65% in experiment [4]; 4.08% in experiment [5]; 2.77% in experiment [6]. In addition, the inhibition in [7] is 3.75%; in [8], 0.84%; in [9], 2.09%; in experiment [10] it was -0.57%.
With `CN1CCN(CCCNc2nc3ccc(Oc4ccc(NC(=O)Nc5cc(C(F)(F)F)ccc5F)cc4)cc3[nH]2)CC1`, the inhibition was -0.71% in [1]; -6.99% in experiment [2]; -0.8% in experiment [3]; -0.45% in [4]; -0.49% in experiment [5]; 3.34% in [6]. For the same compound, the inhibition in experiment [7] stood at 18.3%; in experiment [8] it was 0.78%; in [9], 0.66%; in [10], 5.08%.
For `NC(=O)c1ccc(Oc2nccc(-c3c(-c4ccc(F)cc4)ncn3C3CCNCC3)n2)cc1`, the inhibition in experiment [1] was -3.98%; in [2], 0.57%; in [3], 1.94%; in experiment [4], 0.01%; in experiment [5] it was 1.79%; in experiment [6], 17.6%. The inhibition in experiment [7] was determined as 30.8%; in [8], 2.78%; in [9], 4.16%; in experiment [10] it was 3.42%.
Turning to `CN(C)CCCNc1nccc(-c2c(-c3ccc(F)cc3)nn3cc(C(F)(F)F)ccc23)n1`, the inhibition in [1] is 0.77%; in experiment [2], -2.25%; in experiment [3], -1.62%; in [4] it was -0.13%; in [5], 0.05%; in experiment [6] it was 8.23%. Moreover, the inhibition in [7] is 22.7%; in experiment [8], 3.37%; in experiment [9], 1.8%; in [10] it was 3.54%.
For `CNC(=O)c1cncc(/C=C/c2c(C)cccc2C)c1`, the inhibition in experiment [1] was 0.45%; in [2] it was -0.24%; in experiment [3], -2.53%; in experiment [4], 0.41%; in experiment [5], -0.68%; in [6], 0.6%. The inhibition in experiment [7] was determined as 0.25%; in [8] it was 0.88%; in [9], 0.89%; in [10], 0.44%.
Turning to `O=C(Nc1n[nH]c2nc(-c3ccco3)ccc12)C1CC1`, the inhibition in [1] was 8.47%; in [2] it was -5.65%; in [3], -0.3%; in [4], 3.08%; in experiment [5], 2.89%; in [6] it was 7.07%. Moreover, the inhibition was 7.18% in experiment [7], -0.31% in [8], 0.25% in [9] and 3.27% in [10].
`NS(=O)(=O)c1ccc(N/N=C2\C(=O)Nc3ccc(-c4cnco4)cc32)cc1`: the inhibition in [1] was -3.71%; in experiment [2] it was -5.27%; in experiment [3], -2.47%; in experiment [4] it was -0.59%; in experiment [5], 0.18%; in experiment [6], -0.18%. For the same compound, the inhibition in experiment [7] was -0.48%; in experiment [8], 2.3%; in [9], 15.6%; in experiment [10] it was 2.61%.
With `C[C@@H](Oc1cc(-n2cnc3ccc(OC4CCN(C)CC4)cc32)sc1C(N)=O)c1ccccc1Cl`, the inhibition is 1.99% in [1]; -3.12% in [2]; -1.54% in experiment [3]; 1.32% in experiment [4]; 2.41% in experiment [5]; 3.38% in experiment [6]. The inhibition amounted to 3.91% in experiment [7], 3.46% in [8], 8.24% in [9] and 4.33% in experiment [10].
Take `CCc1nccc2c1nc(-c1nonc1N)n2CC`: the inhibition was 2.17% in experiment [1]; -1.22% in experiment [2]; 4.54% in experiment [3]; -0.33% in experiment [4]; -0.34% in experiment [5]; 0.57% in experiment [6]. Also, the inhibition in experiment [7] worked out at 2.5%; in experiment [8] it was 1.68%; in experiment [9], 1.49%; in [10], 1%.
Turning to `COc1ccc2cc(-c3c(-c4ccncc4)nc(-c4ccc([S+](C)[O-])cc4C)n3C)ccc2c1` (stereo not given), the inhibition in experiment [1] was -9.4%; in experiment [2], -1.12%; in experiment [3] it was 5.6%; in [4] it was -3.43%; in experiment [5], -3.96%; in [6], -6.68%. For the same compound, the inhibition is -5.38% in experiment [7], -1.01% in [8], -1.81% in [9] and 0.61% in [10].
